Sampled rows, rich in hits. Any-hit rate of the full collection: about 1.4%.
ROCK2 blocker – ROCK2 (human) kinase inhibition; O75116; purified ROCK2, Kinase-Glo ATP depletion luminescence; inhibition, % at 6 µM; actives 0.35% (n = 60,000); AID 604;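 active = inhibition above the screen-wide mean inhibition plus 3 SD, cut at about 18% in these data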
SKBR3 24h inh – SK-BR-3 proliferation inhibitors | actives 0.47% (n = 41,000) | SK-BR-3 viability, CellTiter-Glo ATP luminescence, 24 h; active compounds read low | viability, % at 10 µM;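 active = viability at or below the median of all test compounds minus 3 SD, in both replicates if run twice, cut at about 45% in these data; inconclusive = duplicate replicates that disagree with each other; inactive = viability above that cutoff in every replicate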
JNK3 blocker – JNK3 (human) kinase inhibition; purified JNK3 kinase activity, HTS; inhibition, % at 8 µM; P53779; actives 0.61% (n = 60,000); in the data active = inhibition above about 17%
Her2 expr inh – Her2 kinase expression inhibition | P04626 | SKBR-3 HER2 protein level, AlphaScreen, 18-24 h; active compounds read low | HER2 level % of control, % at 10 µM | actives 0.69% (n = 65,000);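 active = HER2 level under 5% of the carrier-only control; inconclusive = no clear call, values can overlap the other calls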;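 also: lower value means stronger loss of Her2 protein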
PKA kinase inh – PKA (human) kinase inhibition; P17612; PKA Kemptide phosphorylation, Kinase-Glo ATP luminescence; inhibition, % at 6 µM; actives 0.1% (n = 65,000); AID 524;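 active = inhibition above the screen-wide mean inhibition plus 3 SD, cut at about 21% in these data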
Htt clearance – compounds clearing mutant huntingtin protein. inhibition, % at 1.5 µM. actives 0.42% (n = 47,000). HeLa Exon1htt(103Q)mCFP, aggregate imaging; zero = plate's median compound well;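 active = inhibition of aggregate fluorescence above about 70%, also judged a hit by eye on the cell image, limit read from the data, passing the limit was not always enough; inconclusive = no rule stated for this call; inactive = not judged a hit on image review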;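 also: cells exposed to compound for three days before fixation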
Hits are given with their value; . = inactive; ? = inconclusive; / = no result given.

SMILES | ROCK2 blocker | SKBR3 24h inh | JNK3 blocker | Her2 expr inh | PKA kinase inh | Htt clearance
C=CCn1c(=O)c2ccccc2n2c(SCC(=O)c3ccccc3)nnc12 | . | . | . | . | . | /
CCCn1c(NC(=O)c2cccc(S(=O)(=O)N3CCCC3)c2)nc2ccccc21 | 32 | / | . | -3.3 | . | /
CCn1c(CNc2cccc(Cl)c2)nnc1SCc1ccccc1 | . | 37 | . | . | . | /
Cc1ccc(C2CC(=O)N3CN(c4ccc(Br)cc4)CSC3=C2C#N)o1 (configuration not stated) | . | . | . | -19 | . | /
Cc1ccc(C)c(N2CCN(C(=O)CCS(=O)(=O)c3cccc4nonc34)CC2)c1 | / | . | / | . | . | /
CC1=NC(=O)C(N=Nc2cccc3ccccc23)N1c1ccccc1 (configuration not stated) | / | / | / | / | / | .
COCCn1c(-c2ccc(Cl)cc2)cnc1SCC(=O)NCc1cccs1 | . | . | . | . | . | .
O=C(O)c1cccc(N2C(=O)C3CC=CCC3C2=O)c1 (configuration not stated) | / | / | / | / | / | .
Cc1cccc(NC(=O)CN2C(=O)COc3ccc(Cl)cc32)c1C | . | / | . | . | . | /
Cc1ccc2c(c1)c1c3n2CCN(C(=O)Cn2c(-c4ccccc4)noc2=O)C3CCC1 (configuration not stated) | 21 | . | . | . | . | .
Cn1nnnc1Sc1nc(-c2cccnc2)nc2ccccc12 | . | / | . | -13 | . | /
COc1ccc(OC)c(S(=O)(=O)Nc2cnc3ccccc3c2)c1 | . | . | . | . | . | .
CC12CCC(C(=O)NCc3ccc4c(c3)OCO4)(OC1=O)C2(C)C (configuration not stated) | . | . | . | . | . | 71
CCOC(=O)CCC(NC(=O)c1ccc(NCN2C(=O)CCC2=O)cc1)C(=O)OCC (configuration not stated) | . | . | . | . | . | .
CCC1CCCCN1c1nc2c(c(=O)n(C)c(=O)n2C)n1CCSc1nc2ccccc2o1 (configuration not stated) | . | / | . | . | . | /
Cn1cnc2c1c(=O)[nH]c(=O)n2C | . | . | . | -18 | . | /
O=C1C2=C(SCCS2)C(=O)N1c1ccccc1 | . | / | . | . | . | /
CCOC(=O)CC(N)c1ccc2c(c1)OCO2 (configuration not stated) | . | . | . | -21 | . | .
COc1cccc(-c2nnc(SCC(=O)N(C(C)C)C(C)C)o2)c1 | . | . | . | . | . | /
COCCNc1nc(C(C)(C)C)nc2c1nnn2Cc1ccccc1Cl | / | . | / | -25 | . | .
CC(C)(C)OC(=O)N1CCC[C@H]1C(=O)NCC1CCC(C(=O)O)CC1 (some centres not stated) | . | . | . | . | . | /
N#Cc1c(-c2ccco2)nc(SCC(=O)Nc2cccc(Cl)c2)[nH]c1=O | . | . | 25 | . | . | /
N#C/C(C(N)=O)=c1/ccc2c(c1)N1C3=C(CCCC3)CC3CCCCC31N=2 (configuration not stated) | . | . | . | -29 | . | .
N=c1sccn1CC(=O)Nc1cccc2ccccc12 | / | / | / | / | / | .
Cc1ccnc(NC(=O)CSc2cc(=O)n(C)c3ccccc23)c1 | . | . | 26 | . | . | .
SMILES | ROCK2 blocker | SKBR3 24h inh | JNK3 blocker | Her2 expr inh | PKA kinase inh | Htt clearance
CCOC(=O)CS(=O)(=O)c1nc(-c2ccccc2)cc(C(F)(F)F)n1 | . | ? | . | -27 | . | .
COC(=O)c1c(-c2cccs2)csc1NC(=O)CN1CCOCC1 | . | / | 23 | . | . | /
CCOc1ccc(N2CCn3c2nc2c3c(=O)n(CCc3ccccc3)c(=O)n2C)cc1 | . | . | . | . | . | /
CCOC(=O)Nc1ccc2c(c1)OCO2 | / | / | / | / | / | .
COC(=O)c1ccc(C(=O)OC)c(NC2=NS(=O)(=O)c3ccccc32)c1 | . | . | . | . | . | 75
CC(NC(=O)CSc1nc2sc3c(c2c(=O)n1-c1ccccc1)CCCC3)c1ccccc1 (configuration not stated) | / | / | / | / | / | 91
CC(C)CCN1CC(C(=O)N2CCN(c3ccc(F)cc3)CC2)CC1=O (configuration not stated) | 129 | / | . | . | . | .
COc1cc(CC(=O)Nc2nccs2)cc(OC)c1OC | . | / | 23 | . | . | /
N=c1sccn1CC(=O)Nc1ccccc1-c1ccccc1 | / | 33 | / | . | . | /
O=C(Nc1ccccc1)N(C1=NCCC1)c1ccc(OC(F)F)cc1 | . | . | . | . | . | /
Nc1nonc1-c1nc2ccccc2[nH]1 | 61 | . | . | . | . | .
Cc1ccc(C(=O)OCc2cc3ccccc3[nH]c2=O)cc1 | . | . | 28 | . | . | .
COc1ccc(C)cc1S(=O)(=O)N(CC(=O)NCc1ccc(Cl)cc1)Cc1ccccc1 | / | / | / | / | / | .
Cc1cc(C(F)F)n2ncc(C(=O)N3CCC(C(N)=O)CC3)c2n1 | / | / | / | / | / | .
CN(C)CCCN1C(=O)C(=O)/C(=C(/O)c2ccc(S(=O)(=O)N(C)C)cc2)C1c1ccncc1 (configuration not stated) | . | / | . | . | . | /
O=C1CC(C(=O)N2CCN(c3ccc(F)cc3)CC2)CN1CCc1ccccc1 (configuration not stated) | . | / | . | . | . | .
Cc1cc2ccccc2c(=O)n1CC(=O)N1CCN(c2cccc(Cl)c2)CC1 | . | 29 | . | . | . | .
CCOC(=O)CCS(=O)(=O)c1nc(-c2ccccc2)cc(C(F)(F)F)n1 | . | . | . | -8.7 | . | .
COC(=O)Nc1nc2ccc(C(=O)c3ccccc3)cc2[nH]1 | . | . | 21 | . | . | /
CN1C(=O)CSc2ccc(NC(=O)NCc3cccnc3)cc21 | 58 | / | . | . | . | /
CCOc1ccc(Nc2nc(C)cc(C)c2C#N)cc1 | . | . | . | . | . | 77
CC(C)OC(=O)CSc1nc(-c2ccc(F)cc2)cc(C(F)(F)F)n1 | / | / | / | / | / | .
O=S(=O)(NC(=NC1CCCC1)C(F)(F)F)c1ccccc1 | . | / | . | . | . | /
COc1ccc(-c2noc(CCCOc3ccccc3)n2)cc1OC | . | / | . | . | . | .
CCCn1c(NC(=O)c2ccccc2)nc2ccccc21 | . | . | . | . | . | .
NC(=O)CSc1nnc2n(-c3ccccc3)c(=O)c3c4c(sc3n12)CCCCC4 | . | 32 | . | . | . | /
COc1ccc(CSc2nnnn2Cc2ccccc2)cc1OC | . | . | . | -0.9 | . | /
CCOC(=O)CSc1nnnn1-c1cc(OC)ccc1OC | . | . | . | . | . | .
Cc1cc(NS(=O)(=O)c2cccs2)no1 | . | . | . | -30 | . | /
Cc1ccc(-n2nc(C)c3c2OC(N)=C(C#N)C3c2ccc(F)cc2)cc1 (configuration not stated) | . | . | . | -28 | . | .
